A selection: hits, their analogues and other compounds. The true share with any hit is near 3.1%.
TSHR antagonist = human thyrotropin receptor antagonism. TSHR-expressing cells, TSH-stimulated cAMP HTRF, 2 h; stronger effect = lower value. activity change, negative = inhibition, % at 11.5 µM. P16473. AID 504810. 0.2% of 330,000 active;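 active = activity change below a set negative limit, meaning inhibition stronger than a set level, cut at about -70% in these data; inconclusive = activity change between two set negative limits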
Target sequence (P16473 whole entry, looked up): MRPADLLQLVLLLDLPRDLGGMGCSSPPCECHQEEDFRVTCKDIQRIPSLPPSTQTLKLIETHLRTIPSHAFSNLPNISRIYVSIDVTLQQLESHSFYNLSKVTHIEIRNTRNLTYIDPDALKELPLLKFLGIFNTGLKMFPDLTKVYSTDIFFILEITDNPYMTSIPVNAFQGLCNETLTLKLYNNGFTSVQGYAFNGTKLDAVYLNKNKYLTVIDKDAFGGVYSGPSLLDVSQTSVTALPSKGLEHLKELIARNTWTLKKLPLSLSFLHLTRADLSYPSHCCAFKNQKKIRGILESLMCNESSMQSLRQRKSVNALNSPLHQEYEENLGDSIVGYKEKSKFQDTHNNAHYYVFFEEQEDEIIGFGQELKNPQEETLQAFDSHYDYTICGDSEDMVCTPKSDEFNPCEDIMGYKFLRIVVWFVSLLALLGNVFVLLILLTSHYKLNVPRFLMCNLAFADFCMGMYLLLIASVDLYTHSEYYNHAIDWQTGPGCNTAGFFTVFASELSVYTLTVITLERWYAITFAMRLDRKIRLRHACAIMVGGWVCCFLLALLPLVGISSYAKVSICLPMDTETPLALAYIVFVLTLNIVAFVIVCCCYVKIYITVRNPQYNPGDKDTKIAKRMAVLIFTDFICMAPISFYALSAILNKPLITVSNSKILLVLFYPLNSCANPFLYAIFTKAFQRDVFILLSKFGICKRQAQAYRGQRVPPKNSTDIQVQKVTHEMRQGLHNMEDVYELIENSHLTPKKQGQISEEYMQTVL
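Cell-based HTRF cAMP assay; TSHR cells + compound, TSH EC80 (4nM final), 2 h, 37 deg C. Lysis with anti-cAMP cryptate and cAMP-d2, 30 min RT, read 665/620 nm.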
VDR inhibitor = inhibitors of human vitamin D receptor. P11473. VDR-SRC2-3 peptide fluorescence polarization, 2 h. Potency, µM, usual class: inhibitors. 0.93% of 400,000 active. AID 504847
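Inhibition of the VDR/SRC2-3 peptide interaction is quantified by fluorescence polarization. Compounds (23 nl, pintool) incubate with the reagents for 2 hours at ambient room temperature.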
TSG101-PTAP inh = blocks PTAP/TSG101 interaction to inhibit HIV-1 budding; Fluorescence polarization, FITC-PTAP peptide / Tsg101 binding; Q99816; Potency, µM (highest dose often 115 µM), hits mostly inhibitors; 340,000 tested, under 10 active; active = well fitted inhibition curve with a large enough effect in the main read-out, with a control signal flat, not every such curve was filed as active; inconclusive = small, poorly fitted or top-dose-only effect, or effect the other way, or a change in a side signal; inactive = no such curve, though single readings can be large or run the other way
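Fluorescence polarization binding of Tsg101 binding domain (10 uM final) to FITC-labeled PTAP peptide (50 nM final) in HEPES pH 7.5 buffer with NaCl, Tween 20, EDTA, TCEP. Compounds added before peptide; binding 20 min at RT.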
PLK1 PBD block = inhibitors of human PLK1 polo-box domain binding | P53350 | Plk1 PBD binding of FITC phosphopeptide, fluorescence polarization | Potency, µM, most hits filed as inhibitors | 2.8% of 360,000 active | AID 720504; note: series mostly up to about 57 µM; nearly all actives have a fitted effect of over 65% in size
uPA surface inh = cell surface uPA generation inhibition. cell surface uPA generation assay, qHTS. Potency, µM (doses to about 38.3 µM), hits mostly inhibitors. 0.31% of 330,000 active. AID 540303; active = well fitted inhibition curve with a large enough effect; inconclusive = small, poorly fitted or top-dose-only effect; inactive = no such curve, though single readings can be large or run the other way; tested in mouse RAW 264.7 cells; note: nearly all actives have a fitted effect of over 55% in size
Hits are given with their value; – = inactive; ? = inconclusive; · = no result shown. Unless noted, calls come from the whole dose curve; as a rule, active = well fitted curve in the direction sought with a large enough effect; inconclusive = small, poorly fitted or top-dose-only effect, or another doubt; inactive = no such curve, though single readings can be large; an effect the other way counts as inactive or inconclusive.

SMILES | TSHR antagonist | VDR inhibitor | TSG101-PTAP inh | PLK1 PBD block | uPA surface inh
Cc1ccc(C)c(Cn2c(=O)n(Cc3ccccc3)c(=O)c3sc4ccccc4c32)c1 | · | – | · | · | ·
Cc1cc(C)c(C)c(S(=O)(=O)N2C(=S)NC(=O)C2C(C)C)c1C (stereo not drawn) | – | – | – | 27µM | –
CCCN(CC(=O)Nc1ccccc1OC)C(=O)Cc1ccc2c(c1)CCC2 | – | ? | – | 21.2µM | –
O=C(O)CNC(=O)c1ccccc1I | · | – | · | · | ·
COC(=O)C1=C(C(=O)OC)C(c2cc(Cl)ccc2O)c2sc(=O)[nH]c2S1 (stereo not drawn) | – | ? | – | 9.5µM | –
NS(=O)(=O)c1ccc(NC(=S)NCc2ccccc2)cc1 | – | ? | – | 12µM | –
Nc1ccccc1SCc1ccccc1Cl | – | – | – | 15µM | –
CCN(CC)S(=O)(=O)c1ccc2oc(C(=O)NCCN3CCOCC3)c(C)c2c1 | – | – | – | 26.7µM | ·
Cc1csc(NC(=O)c2ccc(N3CCCC3=O)cc2)n1 | – | – | – | – | 2.8µM
C[C@H]1CCC[C@]2(C)C[C@H]3OC(=O)C(CN4CCCCCC4)[C@H]3C=C12 (stereo partly drawn) | – | – | – | – | ?
CC(=O)C(Cc1ccccc1)NC(=O)CN1CCc2ccccc2C1 (stereo not drawn) | – | – | – | – | –
CCCCCC[N+](C)(C)CCSSCC[N+](C)(C)CCCCCC | – | 8.9µM | – | 1.2µM | –
O=C(NNC(=O)c1ccc(Br)o1)c1ccc(NC(=O)c2ccccc2)cc1 | – | – | – | – | –
CCOC(=O)c1cccc(NC(=O)c2ccc3nc(Cc4ccccc4)oc3c2)c1 | · | – | · | · | ·
COc1ccc(N2CCN(S(=O)(=O)c3ccc4c(c3)C(C(C)C)C(=O)N4)CC2)cc1 (stereo not drawn) | · | – | · | · | ·
CCNC(=O)Nc1ccc(-n2nc(C)c(C(=O)OCC)c2C)nc1 | – | – | – | 15µM | –
Nc1nc(NC(=O)c2ccc(F)cc2)ns1 | – | ? | – | 30µM | –
CCOc1ccc(CNC(=O)c2cc3c(=O)n(C)c4ccccc4c3s2)cc1 | · | – | · | · | ·
CC(=O)OCC(NC(=O)C(C)NC(=O)OC(C)(C)C)C1OC(n2cc(F)c(=O)[nH]c2=O)C(OC(C)=O)C1OC(C)=O (stereo not drawn) | · | – | · | · | ·
COc1ccccc1NC(=O)c1ccccc1NC(=O)c1ccccc1 | · | – | · | · | ·
CCCN(CCC)C(=O)Cn1c(=O)n(-c2cccc(C)c2)c(=O)c2c1c1cc(OC)ccc1n2C | · | – | · | · | ·
CC1(C)C(O)C=C[C@@]2(C)C1CC(=O)O[C@@]1(C)C3=CC(=O)OC(c4ccoc4)[C@]3(C)CCC21 (stereo partly drawn) | · | 44.7µM | · | · | ·
CCn1cc(C(=O)OCC(=O)Nc2cc(Cl)ccc2OC)c(=O)c2ccc(C)nc21 | · | – | · | · | ·
Cc1ccc(S(=O)(=O)N2C3CCCCC3O[C@H]2CC(=O)OCc2ccccc2)cc1 (stereo partly drawn) | · | · | · | – | ·
CCN(CC)S(=O)(=O)c1ccc(N2CCCCC2)c(NC(=O)/C(C#N)=C/c2ccc(OC)cc2)c1 | – | – | – | – | –
SMILES | TSHR antagonist | VDR inhibitor | TSG101-PTAP inh | PLK1 PBD block | uPA surface inh
CCn1c(/C=C/c2c[nH]c3ccccc23)nc2ccccc2c1=O | – | – | – | 21µM | –
CCN(CC)c1ccc(NC(=O)c2ccc(=O)[nH]c2)cc1S(=O)(=O)Nc1ccccc1OC | – | 32µM | – | 4.7µM | –
Cc1ccc(-c2cc(-c3ccc(Cl)cc3)c(C#N)c(N)n2)o1 | – | ? | – | 21.2µM | –
Nc1[nH]c(C(=O)c2ccccc2)c(-c2ccccc2C(F)(F)F)c1C(=O)NCc1cccc2ccccc12 | · | · | · | – | ·
O=C1CC(c2ccccc2)CC(O)=C1C=Nc1ccccc1 (stereo not drawn) | – | – | – | 24µM | –
O=C(CCC1CCCC1)N1CCN(C(=O)COc2ccccc2)CC1 | – | – | – | 24µM | –
Clc1cc(Br)ccc1OCCOCCOc1cccc2cccnc12 | – | – | – | – | –
COc1ccccc1Nc1nc(-c2ccccc2)c(CC(=O)O)s1 | · | – | · | · | ·
FC(F)(F)c1cc(-c2ccccc2)nc(N2CCCCCC2)n1 | – | – | – | – | –
COC(=O)N/N=C/c1ccc([N+](=O)[O-])o1 | – | – | – | – | –
O=C(NC(=S)N1CCOCC1)C12CCC3CC(CC(C3)C1)C2 | – | – | – | 30µM | –
CCN(CC)C(=O)c1[nH]cnc1C(=O)Nc1cccc(Cl)c1 | – | – | – | – | –
CN1CCCc2cc(C=O)ccc21 | – | – | – | ? | –
COc1ccccc1Oc1ccc2c(c1)C(=O)N(c1ccc(C)cc1)C2=O | – | – | – | – | –
Cc1ccc(C)c(Cn2c(=O)n(CCCC(=O)NCc3ccco3)c(=O)c3sccc32)c1 | – | – | – | 30µM | –
COc1cc(/C=C2\C(=N)N3N=C(S(C)(=O)=O)SC3=NC2=O)ccc1OCCOc1ccc(C)cc1 | – | – | – | ? | –
CCCCC1OC23CCCCC2C(C#N)(C#N)C1(C#N)C(=N)O3 (stereo not drawn) | – | – | – | – | –
O=C(O)c1cccc2c1-c1ccccc1/C2=N\Nc1ccccc1 | – | – | – | 37.7µM | –
NC(=S)n1[nH]c(-c2ccc([N+](=O)[O-])cc2)c(N=Nc2ccccc2[N+](=O)[O-])c1=O | – | – | – | – | –
O=C(NNS(=O)(=O)c1ccccc1)c1cccnc1 | – | – | – | – | –
COC1C(O)C(CO)OC1n1cnc2c(=O)[nH]c(N)nc21 (stereo not drawn) | · | – | · | · | ·
O=C(NC1CCCCCC1)C1c2ccccc2C(=O)N1Cc1ccc(F)cc1 (stereo not drawn) | · | – | · | · | ·
CC1CC(=O)Nc2ccccc2N1S(=O)(=O)c1ccccc1 (stereo not drawn) | – | ? | – | 27µM | –
CC(=O)Nc1ccc(SC(Sc2ccc(NC(C)=O)cc2)c2ccccc2)cc1 | · | – | – | 16.8µM | –
CC(NC(=O)c1ccc(Cn2cc([N+](=O)[O-])cn2)cc1)c1ccccc1 (stereo not drawn) | – | ? | – | 26.7µM | –
SMILES | TSHR antagonist | VDR inhibitor | TSG101-PTAP inh | PLK1 PBD block | uPA surface inh
Cc1noc(/C=C/c2nn(C)cc2Cl)c1[N+](=O)[O-] | – | ? | – | – | 4.47µM
O=C1C(c2ccc(F)cc2)N(CCc2ccc(Cl)cc2)C(=O)CN1C1CCCCCC1 (stereo not drawn) | · | – | · | · | ·
COC(CN(C)C(=O)C1CCC(CNS(=O)(=O)c2ccc(C)cc2)CC1)OC (stereo not drawn) | – | – | – | 21µM | –
CC(C)CNC(=O)CCSc1nc(-c2ccc3c(c2)OCO3)cc(C(F)(F)F)n1 | · | – | · | · | ·
O=C(N/N=C/c1cccc2nccnc12)c1ccccc1O | – | – | – | – | –
COCC(C)n1c(SCC(=O)NC(=O)NC2CCCC2)nc2ccccc2c1=O (stereo not drawn) | – | – | – | – | –
Nc1nc(SCc2ccccc2Cl)ns1 | – | – | – | 30µM | –
CCCc1nc(SCC(=O)c2ccc(F)cc2)c2ccccc2n1 | – | 89µM | – | ? | ?
COc1ccc(-c2cnnc(N/N=C/c3ccc(C)o3)n2)cc1 | – | 45µM | – | 6µM | –
O=C(CSc1ccccn1)c1ccc(F)cc1 | – | ? | – | 27µM | –
CCOC(=O)c1cccc(OCC(O)CNCCOc2ccccc2F)c1 (stereo not drawn) | -106 | – | – | – | –
COc1ccccc1NC(=O)/C(C#N)=C/c1cc([N+](=O)[O-])ccc1N1CCCC1 | – | – | ? | 11µM | –

Assay outcomes: PubChem, National Center for Advancing Translational Sciences (NCATS)
